The nature of assay [1]: antimalarial activity against Dd2 strain (AID 2302;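 active means growth inhibition above 50% at the single 2 µM test dose, taken to imply half-maximal potency below 2 µM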;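 further: 0% = DMSO untreated growth and 100% = chloroquine plus artemisinin killed control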). Particulars: P. falciparum Dd2 in RBCs, LDH growth readout, 72 h; at 2 µM; hits give high values.
Assay [2] can be described thus: human hepatoma cell viability loss – ATP luminescence, cytotoxicity control for P. falciparum antimalarial project, primary screen (AID 2303;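 active means inhibition above 50%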;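 further: 0% = DMSO wells and 100% = digitonin-killed cells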). Particulars: HepG2 viability, 24-48 h, at 10 µM, hits give high values.
For assay [3], the target named is L-lactate dehydrogenase (Plasmodium falciparum (isolate CDC / Honduras)) (UniProt Q27743). Kind of assay: PfLDH activity inhibition – cell lysate, 3D7 strain, counter-screen for P. falciparum growth inhibition project (AID 2304).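 Further: 0% = vehicle and 100% = reference inhibitor.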 Particulars: P. falciparum 3D7 crude extract, LDH APAD/NBT absorbance; at 2 µM; hits give high values. On the technique in general: The purpose of a counterscreen is to sort out artefacts and off-target activity.

A short description of assay [4]: inhibition of 3D7 malaria parasite growth – strain 3D7 (AID 2306).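 Further: 0% = DMSO wells and 100% = chloroquine plus artemisinin control wells.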 Particulars: P. falciparum 3D7 erythrocytic growth, LDH absorbance, 72 h; at 2 µM; hits give high values.
Assay [5] deals with Calcium-dependent protein kinase 1 (Plasmodium falciparum (isolate 3D7)) (UniProt P62344). Kind of assay: PfCDPK1 kinase inhibitors, biochemical, TCAMS library (AID 1159585; cut-off not given, nearly all actives have IC50 up to about 0.98 µM;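 further: inhibitors leave more ATP so luminescence rises with inhibition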). The note with it: recombinant PfCDPK1, Kinase-Glo ATP depletion luminescence.
In assay [6] the target is Plasmodium falciparum protein kinase 6 (PK6, PF3D7_1337100) (UniProt Q8IDW1). Kind of assay: PfPK6 kinase inhibitors, biochemical, TCAMS library (AID 1159586). The note with it: recombinant PfPK6, Kinase-Glo ATP depletion luminescence. In general terms: Kinase-Glo measures the ATP left after a reaction by luminescence.
Assay [7] addresses Protein kinase 7 (PK7), Plasmodium falciparum 3D7 (PF3D7_0213400) (UniProt Q7YTF7). Kind of assay: inhibition of Plasmodium PK7 catalytic activity – biochemical, TCAMS antimalarial set, Kinase-Glo luminescence (AID 1159587). The note with it: recombinant PfPK7, Kinase-Glo ATP depletion luminescence.
Assay [8] deals with Calcium-dependent protein kinase 4 (Plasmodium falciparum (isolate 3D7)) (UniProt Q8IBS5). Kind of assay: PfCDPK4 kinase inhibitors, biochemical, TCAMS library (AID 1159588; cut-off not given, nearly all actives have IC50 up to about 0.91 µM). Particulars: recombinant PfCDPK4, Kinase-Glo ATP depletion luminescence.

A number with no mark means an inactive call. For some of these results: Entries with a potency or affinity are not part of this list. Active and inactive are the calls of the source. Unless noted, how the calls were made is not given here.

The term inhibition denotes the drop in the measured response relative to a control, in per cent.

Chain of Calcium-dependent protein kinase 4 (Plasmodium falciparum (isolate 3D7)) (Q8IBS5 whole entry, looked up): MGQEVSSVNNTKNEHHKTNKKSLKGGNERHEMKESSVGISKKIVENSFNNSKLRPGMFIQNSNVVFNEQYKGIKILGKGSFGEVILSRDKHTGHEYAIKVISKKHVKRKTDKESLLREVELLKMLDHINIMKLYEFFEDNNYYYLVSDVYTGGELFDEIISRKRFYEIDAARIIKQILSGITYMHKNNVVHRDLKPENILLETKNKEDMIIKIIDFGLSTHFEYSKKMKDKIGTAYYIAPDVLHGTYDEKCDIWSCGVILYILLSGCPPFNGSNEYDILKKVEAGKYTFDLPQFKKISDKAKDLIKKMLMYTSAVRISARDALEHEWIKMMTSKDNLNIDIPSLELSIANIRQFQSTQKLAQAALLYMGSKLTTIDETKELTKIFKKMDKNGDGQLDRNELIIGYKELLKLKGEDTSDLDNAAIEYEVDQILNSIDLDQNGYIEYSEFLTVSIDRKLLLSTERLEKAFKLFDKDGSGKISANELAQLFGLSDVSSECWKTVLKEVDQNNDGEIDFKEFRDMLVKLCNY
Chain of Plasmodium falciparum protein kinase 6 (PK6, PF3D7_1337100) (Q8IDW1 1-305): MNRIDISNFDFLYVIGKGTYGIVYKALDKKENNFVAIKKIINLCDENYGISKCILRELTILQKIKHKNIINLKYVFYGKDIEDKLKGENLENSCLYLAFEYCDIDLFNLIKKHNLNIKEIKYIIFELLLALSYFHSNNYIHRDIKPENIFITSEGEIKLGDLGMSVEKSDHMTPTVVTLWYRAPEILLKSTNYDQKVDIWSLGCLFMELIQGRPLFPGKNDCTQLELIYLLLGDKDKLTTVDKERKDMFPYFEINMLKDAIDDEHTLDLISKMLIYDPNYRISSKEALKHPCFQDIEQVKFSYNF
Chain of L-lactate dehydrogenase (Plasmodium falciparum (isolate CDC / Honduras)) (Q27743 whole entry, looked up): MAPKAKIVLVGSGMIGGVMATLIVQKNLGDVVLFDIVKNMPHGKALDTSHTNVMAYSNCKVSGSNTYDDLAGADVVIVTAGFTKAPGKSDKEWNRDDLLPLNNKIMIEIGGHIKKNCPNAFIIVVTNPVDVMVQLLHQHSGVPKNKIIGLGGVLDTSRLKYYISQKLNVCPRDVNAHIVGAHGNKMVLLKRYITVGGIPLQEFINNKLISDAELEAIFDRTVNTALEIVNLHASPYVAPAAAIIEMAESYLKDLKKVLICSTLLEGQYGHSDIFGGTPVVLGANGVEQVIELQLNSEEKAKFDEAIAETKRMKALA
Chain of Protein kinase 7 (PK7), Plasmodium falciparum 3D7 (PF3D7_0213400) (Q7YTF7 1-343): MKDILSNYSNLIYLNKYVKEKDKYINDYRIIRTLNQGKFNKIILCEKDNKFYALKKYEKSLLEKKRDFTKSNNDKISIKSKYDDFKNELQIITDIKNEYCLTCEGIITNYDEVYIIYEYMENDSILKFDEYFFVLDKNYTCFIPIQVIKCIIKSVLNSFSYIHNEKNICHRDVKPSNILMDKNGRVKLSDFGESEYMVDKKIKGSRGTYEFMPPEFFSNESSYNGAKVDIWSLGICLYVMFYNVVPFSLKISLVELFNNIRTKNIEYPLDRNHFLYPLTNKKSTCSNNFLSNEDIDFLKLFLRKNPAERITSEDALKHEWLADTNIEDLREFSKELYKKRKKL
Chain of Calcium-dependent protein kinase 1 (Plasmodium falciparum (isolate 3D7)) (P62344 whole entry, looked up): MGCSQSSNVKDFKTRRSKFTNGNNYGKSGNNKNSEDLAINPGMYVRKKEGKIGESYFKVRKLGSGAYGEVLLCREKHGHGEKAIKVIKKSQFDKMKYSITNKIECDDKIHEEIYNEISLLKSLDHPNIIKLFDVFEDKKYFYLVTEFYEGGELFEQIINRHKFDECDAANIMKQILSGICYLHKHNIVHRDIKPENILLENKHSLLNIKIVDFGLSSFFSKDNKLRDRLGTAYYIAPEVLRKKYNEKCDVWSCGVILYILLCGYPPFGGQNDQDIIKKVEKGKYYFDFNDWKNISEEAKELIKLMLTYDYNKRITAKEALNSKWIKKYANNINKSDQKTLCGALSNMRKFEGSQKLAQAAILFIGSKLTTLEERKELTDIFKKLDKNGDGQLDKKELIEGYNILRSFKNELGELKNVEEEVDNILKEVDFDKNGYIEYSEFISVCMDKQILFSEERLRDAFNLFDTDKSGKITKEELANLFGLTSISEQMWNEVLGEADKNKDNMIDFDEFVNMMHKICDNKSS

Turning to `CN(CCN1CCC(c2c[nH]c3ccccc23)CC1)c1ccc(-c2nc3cc(Cl)c(Cl)cc3[nH]2)cc1`, the growth inhibition in assay [1] and in assay [4] was 101% (active) in each case. Besides, the inhibition in assay [2] is 22%; in assay [3], -1%. Also, the result in assay [5], in assay [6], in assay [7] and in assay [8] was inactive.

For `c1cc2nc(CCCc3nc4ccc(C5=N[C@H]6CCCC[C@H]6N5)cc4[nH]3)[nH]c2cc1C1=N[C@@H]2CCCC[C@@H]2N1`, the growth inhibition in assay [1] is 84% (active); in assay [4], 85% (active). Besides, the inhibition in assay [2] is 10%; in assay [3], -2%. Moreover, the result in assay [5], in assay [6], in assay [7] and in assay [8] was inactive.

`Fc1cccc(C=NNc2ccnc3ccccc23)c1`: the figures for the growth inhibition in assay [1] and in assay [4] were 72% (active) and 103% (active), respectively. Moreover, the inhibition was 3% in assay [2] and 7% in assay [3]. In addition, the result in assay [5], in assay [6], in assay [7] and in assay [8] was inactive.

For `CC(C)(C(=O)NCCC1CCN(CCCCCNC(=O)/C=C/c2ccc(Cl)c(Cl)c2)CC1)c1ccc(Cl)cc1`, the results for the growth inhibition in assay [1] and in assay [4] were 33% and 89% (active), respectively. Moreover, the inhibition in assay [2] was 92% (active); in assay [3], -2%. For the same compound, the outcome in assay [5], in assay [6], in assay [7] and in assay [8] was inactive.

Regarding `c1ccc2[nH]c(-c3ccc(-c4ccc(CN5CCN(CCN6CCOCC6)CC5)cc4)s3)nc2c1`, the growth inhibition in assay [1] and in assay [4] was 100% (active) each time. In addition, the inhibition is 39% in assay [2] and -2% in assay [3]. For the same compound, the outcome in assay [5], in assay [6], in assay [7] and in assay [8] was inactive.

Consider `O=c1cc(NCC2(CNCc3cn(Cc4ccccc4)c4ccccc34)CCCCC2)[nH]c2ccccc12`, for which the figures for the growth inhibition in assay [1] and in assay [4] were 56% (active) and 100% (active), respectively. For the same compound, the inhibition was 27% in assay [2] and 1% in assay [3]. Also, the result in assay [5], in assay [6], in assay [7] and in assay [8] was inactive.

As to `CC(C)(C)c1ccc(CN2CCCCC(NC(=O)c3cc(-c4cccc(F)c4)cs3)C2)cc1` (stereo not given), the growth inhibition in assay [1] was 84% (active); in assay [4] it was 98% (active). Besides, the inhibition in assay [2] was 8%; in assay [3], -3%. The outcome in assay [5], in assay [6], in assay [7] and in assay [8] was inactive.

For the compound `Nc1cc2c(C3CCN(CC4CCN(C(=O)/C=C/c5ccc(Cl)c(Cl)c5)CC4)CC3)c[nH]c2cn1`, the growth inhibition is 94% (active) in assay [1] and 101% (active) in assay [4]. Moreover, the inhibition in assay [2] was 0%; in assay [3] it was -3%. Moreover, the outcome in assay [5], in assay [6], in assay [7] and in assay [8] was inactive.

As for `Cc1c(F)cc(C(=O)NC2CC2)cc1-c1ccc2c(cnn2S(=O)(=O)c2cccs2)c1`, the growth inhibition in assay [1] is 68% (active); in assay [4] it was 92% (active). The inhibition in assay [2] is 32%; in assay [3] it was -4%. Moreover, the result in assay [5], in assay [6], in assay [7] and in assay [8] was inactive.

Regarding `COc1ccc(CC2(c3ccc(F)cc3)N=C(N)N(CCCc3ccccc3)C2=O)cc1` (stereo not given), the growth inhibition in assay [1] was 97% (active); in assay [4], 99% (active). Besides, the inhibition in assay [2] was 38%; in assay [3] it was 0%. Further, the result in assay [5], in assay [6], in assay [7] and in assay [8] was inactive.

As for `N#Cc1ccc(N2CCN(Cc3cccc(-c4ccc(-c5nc6ccc(C(F)(F)F)cc6[nH]5)cc4)c3)CC2)nc1`, the growth inhibition in assay [1] is 81% (active); in assay [4], 101% (active). For the same compound, the inhibition in assay [2] is 39%; in assay [3], -1%. The result in assay [5], in assay [6], in assay [7] and in assay [8] was inactive.

In the case of `CC1CCN(Cc2cccc(C(=O)NCc3ccc(F)c(-c4cccc(CN5CCN[C@@H](C)C5)c4)c3)c2)CC1`, the growth inhibition in assay [1] is 64% (active); in assay [4], 91% (active). The inhibition in assay [2] is 26%; in assay [3], 2%. The outcome in assay [5], in assay [6], in assay [7] and in assay [8] was inactive.

As for `COc1cc2ncnc(Nc3ccc(Br)c(Cl)c3)c2cc1OC`, the growth inhibition is 15% in assay [1] and 101% (active) in assay [4]. The values for the inhibition in assay [2] and in assay [3] were 22% and 6%, respectively. For the same compound, the result in assay [5], in assay [6], in assay [7] and in assay [8] was inactive.

Turning to `CC(C)NCc1ccc(-c2ccc(NC(=O)c3ccc(C#N)cc3)cc2)cc1`, the growth inhibition in assay [1] is 0%; in assay [4], 90% (active). Besides, the figures for the inhibition in assay [2] and in assay [3] were 23% and -2%, respectively. Further, the outcome in assay [5], in assay [6], in assay [7] and in assay [8] was inactive.

In the case of `CCc1cn2c3c(cc(C(=O)N[C@@H](Cc4ccccc4)[C@H](O)CNC(C)(C)CCCC(C)C)cc13)N(C)S(=O)(=O)C2`, the growth inhibition in assay [1] and in assay [4] was 98% (active) in each case. Moreover, the values for the inhibition in assay [2] and in assay [3] were 71% (active) and 8%, respectively. In addition, the result in assay [5], in assay [6], in assay [7] and in assay [8] was inactive.

For `Cc1cccc2[nH]c(-c3ccc(-c4ccc(C(=O)NCCN5CCCC5)cc4)cc3)nc12`, the figures for the growth inhibition in assay [1] and in assay [4] were 77% (active) and 101% (active), respectively. Besides, the inhibition in assay [2] is 25%; in assay [3] it was 3%. Also, the outcome in assay [5], in assay [6], in assay [7] and in assay [8] was inactive.

For the compound `CCCCN(CCCC)Cc1cc(Nc2ccnc3cc(Cl)ccc23)ccc1O`, the growth inhibition in assay [1] was 87% (active); in assay [4] it was 102% (active). Also, the inhibition in assay [2] was 67% (active); in assay [3], -1%. The result in assay [5], in assay [6], in assay [7] and in assay [8] was inactive.

Regarding `NC1=NC(c2ccccc2)(c2ccccc2)C(=O)N1Cc1ccccc1Br`, the growth inhibition was 38% in assay [1] and 93% (active) in assay [4]. Besides, the inhibition in assay [2] was 36%; in assay [3], 4%. In addition, the outcome in assay [5], in assay [6], in assay [7] and in assay [8] was inactive.

Consider `Nc1ccc(-c2cc(Cl)cc(Cl)c2)cc1-c1cc2ccccc2[nH]1`, for which the growth inhibition in assay [1] is 97% (active); in assay [4] it was 101% (active). Also, the inhibition in assay [2] is -9%; in assay [3], 0%. Further, the result in assay [5], in assay [6], in assay [7] and in assay [8] was inactive.

Take `C[C@@H](N=C(Nc1ccc(-c2ccccc2)cc1)Nc1ccc(C#N)cc1O)c1ccc(Br)cc1`: the growth inhibition in assay [1] was 95% (active); in assay [4], 99% (active). Further, the inhibition is 9% in assay [2] and 2% in assay [3]. The result in assay [5], in assay [6], in assay [7] and in assay [8] was inactive.

Source of the values: PubChem BioAssay.
